Experimental data as given in PubChem BioAssay AID504577 (NMMLSC, 2011).
Among all 350,000 compounds or so, about 1,300 (0.37%) were called active. For the sample, actives were picked, then their nearest neighbours and some compounds at random. Values without a mark were called inactive. No stated cut-off is given here; in the data, active means response mostly above about 7.3% (no sharp cut-off); inactive means mostly below about 5.4%.

Assay: yeast vacuolar ATPase proton transport modulators – pHLuorin cytosolic pH fluorescence, primary screen (AID 504577); further: actives read high
Conditions: S. cerevisiae, at 10 µM, hits give high values

Compound	response
COc1ccc(CCN2C(=O)N(c3ccc(OC)cc3)C(=O)C2CC(=O)Nc2ccc(OC)cc2)cc1 (stereo not drawn)	9.93% (active)
CCOC(=O)C1(Cc2ccc(O)cc2)NC(c2ccccc2F)C2C(=O)N(C)C(=O)C21 (stereo not drawn)	16.1% (active)
O=C(CSc1nnc2ccc(-c3ccncc3)nn12)N1CCCCC1	2.79%
NC(CSC1(c2ccccc2)c2ccccc2-c2ccccc21)C(=O)O (stereo not drawn)	-2.21%
Cc1cc(=O)c2ccc(NC(=O)c3ccccc3)cc2[nH]1	8.54% (active)
CCCc1nnc(NC(=O)c2cc(OC)cc(OC)c2)s1	12.9% (active)
C/C(N)=C(/C#N)C(=O)COC(=O)C1=NN(c2ccccc2)C(=O)CC1	1.14%
COc1ccc(N2C(=O)C(CC(=O)Nc3ccc(F)cc3)N(CCc3cccs3)C2=O)cc1 (stereo not drawn)	-0.54%
Cc1ccc(S(=O)(=O)Nc2ccc3c(c2)C(=O)N([C@H](C)CO)C[C@@H](C)[C@@H](CN(C)C(=O)Nc2cccc4ccccc24)O3)cc1	-0.92%
CC(C)=CCCC1(C)C=Cc2c(ccc3c2[nH]c2cc(O)c(C)cc23)O1 (stereo not drawn)	-1.63%
COC(=O)C(C)n1cnc2c(nnn2-c2ccc(F)cc2)c1=O (stereo not drawn)	1.53%
COc1ccc(/C=N/NC(=O)Cn2cc(C(F)(F)F)ccc2=O)cc1	-4.67%
O=C(C1=C[C@H](c2coc3ccccc3c2=O)C[C@H](OCc2ccc(CO)cc2)O1)N1CCN(Cc2ccccc2)CC1	2.61%
COc1ccc(S(=O)(=O)N2CCOC23CCN(S(=O)(=O)c2ccc([N+](=O)[O-])cc2)CC3)cc1	1.58%
CSc1nc2ccccc2cc1/C=C(\C#N)c1ccc(Cl)cc1Cl	-2.01%
CN(CC(=O)N1CCN(c2ccccc2)CC1)S(=O)(=O)c1cccs1	-1.07%
O=C(C1=C[C@H](C2CC2)C[C@H](OCc2ccc(CO)cc2)O1)N1CCN(Cc2ccccc2)CC1	10.9% (active)
Cc1cc(C(=O)NC2CCN(Cc3ccccc3)CC2)n[nH]1	4.4%
CCN(CC)CC(=O)Nc1nn(-c2ccccc2)nc1C(N)=O	6.52%
CC(C)(C)OC(=O)N1CCC(C(=O)NNC(=O)c2ccc(Cl)cc2Cl)CC1	1.22%
CCCCNC(=O)c1c[nH]c2ccc(S(=O)(=O)Nc3ccc(OCC)cc3)cc2c1=O	-0.54%
Cc1ccc2nc(SCC(=O)NC3CCCC3)[nH]c2c1	1.94%
CC(C)(C)c1cnnn1-c1ccc([N+](=O)[O-])cc1	1.62%
O=C(Nc1ccc(N2CCOCC2)cc1)c1ccc(-c2ccccc2[N+](=O)[O-])o1	-1.06%

Compound	response
CCOC(=O)CNC(=O)CSc1nnc(COc2ccc(Cl)cc2)n1CC	17.5% (active)
O=C(O)CC12CC3CC(C1)CC(n1ncc(NCc4ccc(F)cc4)c(Cl)c1=O)(C3)C2	1.78%
O=C(NCC1CCCCC1)c1cc(S(=O)(=O)N2CCCCC2)ccc1N1CCOCC1	11.1% (active)
COc1ccc(Cc2nnc(NC(=O)c3cc(OC)c(OC)c(OC)c3)s2)cc1OC	-0.03%
CCC(C(=O)OC)n1cnc2scc(-c3ccc(C)cc3)c2c1=O (stereo not drawn)	-4.95%
COC(=O)c1sc2[nH]c(=S)n(N)c(=O)c2c1C	-1.69%
O=C(c1cccs1)N1C[C@H](n2cc(C3CC3)nn2)[C@@H](O)C[C@@H]1c1ccccc1	-2.35%
NS(=O)(=O)c1ccc(CCNC(=O)c2ccc([N+](=O)[O-])cc2[N+](=O)[O-])cc1	0.09%
CC1=NOC(=O)/C1=C\c1ccccc1	17.2% (active)
CCN(CC(=O)Nc1c(F)cccc1F)C(=O)c1ccc(-c2ccc(C(C)=O)cc2)o1	0.89%
CC(CNC(=O)c1ccc(N)cc1)NC(=O)c1ccc(N)cc1 (stereo not drawn)	-1.34%
CN1CCN(S(=O)(=O)c2cccc(C(=O)Nc3cccc(S(N)(=O)=O)c3)c2)CC1	0.8%
c1ccc(CNc2ncnc3[nH]ncc23)cc1	-0.7%
O=C1CC(c2ccccc2)C(=O)N2C(=O)CC(c3ccccc3)C(=O)N12 (stereo not drawn)	-1.7%
O=C1CC(c2ccccc2)C(=O)N1c1cccc(O)c1 (stereo not drawn)	-0.89%
CC(=O)c1ccc(Cc2ncc(C(F)(F)F)cc2Cl)s1	-0.37%
CCOC(=O)CC1COCCN1C(=O)c1cc(COc2ccc(F)c(F)c2)on1 (stereo not drawn)	0.12%
COc1cc(=O)[nH]c(=O)n1C(=O)Cc1ccccc1	-1.96%
Cc1occc1C(=O)Nc1nnc(C2CCCCC2)s1	10% (active)
Cc1cc(C)n(CC(=O)Nc2ccc([N+](=O)[O-])cc2)n1	-0.28%
CCOC(=O)C(C)n1cnc2c(nnn2-c2cccc(OC)c2)c1=O (stereo not drawn)	1.26%
Cc1ccc(C2=NN(C)c3nc4ccccc4n3C2)cc1	0.17%
O=C(O/N=C(/c1ccccc1)c1ccncc1)c1ccccc1[N+](=O)[O-]	11.6% (active)
CN(C)S(=O)(=O)c1ccc(N2CCCC2=O)c([N+](=O)[O-])c1	-0.02%

Compound	response
O=C(CN1CCC(O)(c2cccc(C(F)(F)F)c2)CC1)NCCc1ccccc1	0.05%
CC1=NN(c2ccc(Cl)c(C(=O)O)c2)C(=O)/C1=C/c1ccc(-c2ccccc2[N+](=O)[O-])o1	240% (active)
COc1ccccc1CNC(=O)COc1ccc(C)nc1[N+](=O)[O-]	-0.89%
CC(OC(=O)c1cccc(S(=O)(=O)N2CCOCC2)c1)C(=O)NCC1CCCCC1 (stereo not drawn)	0.69%
C=C(C)CNc1cc(S(=O)(=O)N2CCOCC2)ccc1Oc1ccccc1	1.92%
CN(c1ccccn1)c1ncnc2[nH]ncc12	15.2% (active)
O=C(CSc1nnc(SCc2ccc(Cl)cc2)s1)N/N=C/c1ccccc1Cl	-0.5%
O=C(COc1ncnc2c(Cl)cc(Cl)cc12)N1CCN(S(=O)(=O)c2ccccc2)CC1	2.02%
CCCn1c(C(C)Nc2nc(-c3ccc(C)cc3)cs2)nc2cc(Cl)c(N3CCCCC3)cc21 (stereo not drawn)	-1.24%
O=C(Nc1ccncc1)c1ccccc1[N+](=O)[O-]	1.22%
CCOc1ccc(-n2c(SCC(=O)Nc3cc(C(=O)O)ccc3Cl)nc3ccccc3c2=O)cc1	2.47%
CCOc1ccccc1NC(=O)C1CCN(S(=O)(=O)c2c(C)nn(C)c2C)CC1	-3.78%
CCOC(=O)CNC(=O)CSc1nc2cccnc2n1CC	4.49%
Cc1cccc2c1cnn2C(=O)CCC(=O)NC1CCCCC1	-0.13%
COC(=O)c1c(NC(=O)CN2CCN(S(=O)(=O)c3ccccc3[N+](=O)[O-])CC2)sc2c1CCC(C)C2 (stereo not drawn)	-0.77%
CCN1CCC2(CC1)N=C(c1ccc(F)cc1)C(=S)N2C(=O)c1ccc(C)cc1	-0.32%
COc1ccc(CCc2nc(-c3cccs3)no2)cc1	1.75%
O=C(CSc1nc2ccccc2c(=O)n1CCCO)N1CCc2ccccc21	1.92%
CCc1ccc(CNC(=O)CCc2nc(-c3cccs3)no2)cc1	10.8% (active)
O=C1c2ccccc2C(=O)N1CCCCCCN1C(=O)c2ccccc2C1=O	9.59% (active)
COc1ccc(NC(=O)CCC(=O)Nc2nnc(C3CCCCC3)s2)cc1	-2.38%
CCCCC1(C(=O)OCC)NC(c2ccc(O)cc2)C2C(=O)N(c3ccccc3)C(=O)C21 (stereo not drawn)	-2.37%
COc1ccc(N2CCN(C(=O)CNC(=O)c3ccc(Br)o3)CC2)cc1	4.07%
OC1CN=C2Sc3ccccc3N2C1 (stereo not drawn)	3.08%

Compound	response
Cc1cc(C#N)c(SCC(N)=O)nc1-c1ccc(F)cc1	1.45%
CCCC[C@@H]1CN=C(N)N1CCc1cccc(F)c1	0.99%
Brc1cnc(N2CCCC2)nc1N1CCCCC1	-0.57%
Fc1cccc(CSc2nnc3ccc(-c4ccncc4)nn23)c1	30.5% (active)
O=C1C=C(c2ccc(Cl)cc2)C(=O)N1Nc1ccccc1	11.6% (active)
OCc1nc(CO)n(Cc2ccccc2)n1	12.8% (active)
CC(C)CCN1C(=O)c2ccc(C(=O)Nc3cccc(S(N)(=O)=O)c3)cc2C1=O	14.3% (active)
O=C(NC1CCN(Cc2ccccc2)CC1)c1ccc(Oc2cc(Cl)cc(Cl)c2)o1	0.98%
Cc1nc2ccccc2c(=O)n1-c1ccc(F)c(NC(=O)c2cccs2)c1	-7.41%
Cc1cc(=O)n2nc(N3CCCC3C(=O)NCCCN3CC(C)CC(C)C3)sc2n1 (stereo not drawn)	-2.96%
COC(=O)c1cc(S(=O)(=O)N2CCN(c3cc(C)ccc3C)CC2)c[nH]1	-1.19%
CC(=O)NNC(=O)c1csc(Cc2c(Cl)sc3ccc(Cl)cc23)n1	-1.89%
C[n+]1ccc(C(=O)NCc2ccccc2)cc1	4.19%
Cc1ccc(S(=O)(=O)/N=C(/Nc2ccc3[nH]c(=O)[nH]c3c2)c2ccccc2)cc1	-2.11%
CCSC1=NCCN1C(=O)c1ccc(S(=O)(=O)N(CC)CC)cc1	2.02%
Cc1cc(=O)[nH]c(Nc2cccc(Br)c2)n1	-2.7%
Cc1ccc2nc(-c3ccncc3)cc(C(=O)Nc3ccc(OC(F)F)cc3)c2c1	11.1% (active)
Nc1ccc(C(=O)NCc2ccccc2)cc1	14.4% (active)
CCOC(=O)c1c(-c2ccc(-c3ccccc3)cc2)csc1NC(=O)CCC(=O)O	-1.32%
O=C(COC(=O)CCCNC(=O)c1ccc(Cl)cc1)Nc1cc(Cl)ccc1Cl	-2.06%
Cc1ccc(-n2nc(C)c(/C=N/NC(=O)c3cccs3)c2Cl)cc1	1.32%
